Consider 5 compounds from PubChem BioAssay.

The subject of assay [1] is PRMT1 (protein arginine N-methyltransferase 1). Description: PRMT1 binders on small-molecule microarrays, primary screen, biochemical, small-molecule microarray, 635 nm fluorescence (AID 1088).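 Note: binding of Prmt1 protein to compounds spotted on small-molecule microarray slides.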 The settings on record: small-molecule microarray binding, higher = more signal.
The nature of assay [2]: yeast growth modulation, basal conditions, primary screen, YJM789 clinical isolate, OD600, 24 h (AID 1089).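 Note: growth of clinical yeast isolate S. cerevisiae YJM 789 seeded 1000 cells per well; test concentration not given here.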 The conditions noted are these: S. cerevisiae YJM789 growth, higher = more signal, called active from +8 up or from −8 down.
Assay [3] is described as follows: fission yeast growth modulation, primary screen, strain 972, OD600, 24 h, no modulator (AID 1090).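 Note: basal condition with compound alone and no growth modifier present; test concentration not given here.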 The settings on record: S. pombe 972 growth, higher = more signal, called active from +8 up or from −8 down.
The nature of assay [4]: S. cerevisiae growth modulation with rapamycin, primary screen, strain BY4716, OD600, 96 h (AID 1091). Note: test concentration not given here. The settings on record: higher = more signal, called active from +8 up or from −8 down.
Assay [5] has as its target Torsin-1A-interacting protein 2 (Homo sapiens) (UniProt Q8NFQ8). Description: LULL1 binders on small-molecule microarray, primary screen, cell lysate, human LULL1 lysate, 635/667 nm fluorescence (AID 1092).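 Note: probe is lysate of COS7 cells overexpressing human LULL1; score merges per-feature 667 nm fluorescence with signal-to-noise.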 The settings on record: hLULL1 lysate binding, 635 nm fluorescence, higher = more signal.
The nature of assay [6]: E. coli growth modulation, two-sided OD650, primary screen, E. coli filamentation project, strain DRC41, 24 h (AID 1093).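 Note: MC1000 strain lacking acrAB efflux and sulA so SOS filamentation is blocked; test concentration not given here.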 The settings on record: OD650, 24 h, higher = more signal, called active from +8 up or from −8 down.
Assay [7] in a line: small-molecule microarray binders of probe aLefty2, primary screen, biochemical, biotinylated probe, 635/667 nm fluorescence (AID 1094).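 Note: score merges spot fluorescence near 667 nm with spot signal-to-noise ratio.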 The conditions noted are these: higher = more signal.
The subject of assay [8] is Noggin (protein binding on small-molecule microarray). Briefly: Noggin binders on small-molecule microarray, primary screen, biochemical, 635/667 nm fluorescence (AID 1095).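 Note: score merges 667 nm feature fluorescence with signal to noise over triplicate slides.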 The conditions noted are these: 635 nm fluorescence, higher = more signal.
Assay [9] has as its target Neurogenic locus notch homolog protein 3 (Homo sapiens) (UniProt Q9UM47). Briefly: NOTCH3 binders on small-molecule microarray, primary screen, biochemical, 635/667 nm fluorescence (AID 1096). The settings on record: NOTCH3 binding, 635 nm fluorescence, higher = more signal.
Assay [10] in a line: small-molecule microarray binders of probe aEGFR, primary screen, biochemical, biotinylated probe, 635/667 nm fluorescence (AID 1097).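 Note: probe is a biotinylated anti-EGFR antibody binding compounds printed on slides; score combines fluorescence near 667 nm and signal to noise of each spot.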 The settings on record: higher = more signal.
Assay [11] has as its system Plasmodium falciparum Sir2 (PF13_0152, Sir2A). Briefly: pfSir2 binders on small-molecule microarrays, primary screen, biochemical, small-molecule microarray, 635 nm fluorescence (AID 1098).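 Note: score merges spot fluorescence intensity with its signal-to-noise ratio.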 The conditions noted are these: small-molecule microarray binding, fluorescence 635 nm; higher = more signal.
Assay [12] is described as follows: small-molecule microarray binders of probe aDKK1, primary screen, biochemical, biotinylated probe, 635/667 nm fluorescence (AID 1099).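 Note: score merges 667nm spot fluorescence with signal to noise across triplicate slides; reference of the scale not given here.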 The settings on record: higher = more signal.
Assay [13] is described as follows: small-molecule microarray binders of probe aCHRDL2, primary screen, biochemical, biotinylated probe, 635/667 nm fluorescence (AID 1100). The settings on record: higher = more signal.
The nature of assay [14]: splicing luciferase reporter signal modulators, primary screen, spliceosome inhibition project, cell-based, HEK293, splice +/- reporter (AID 1101).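 Note: HEK293 cells carrying a splicing-competent luciferase reporter gene; test concentration not given here.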 The conditions noted are these: luminescence, 24 h, higher = more signal, called active from +8 up or from −8 down. A general note: A reporter such as luciferase makes a cellular process visible.
The target in assay [15] is Fibroblast growth factor 10 (Homo sapiens) (UniProt O15520). Briefly: FGF10 binders on small-molecule microarrays, primary screen, biochemical, small-molecule microarray, 635 nm fluorescence (AID 1102). The settings on record: FGF10 binding, fluorescence 635 nm, higher = more signal.
Assay [16] concerns glycogen synthase kinase-3 (GSK3A per assay name; protocol says GSK3B). Description: GSK3 binders on small-molecule microarrays, primary screen, biochemical, small-molecule microarray, 635 nm fluorescence, GSK3A (AID 1103). Note: the record names both GSK3A and GSK3B. The settings on record: small-molecule microarray binding, fluorescence 635 nm; higher = more signal.
Assay [17] addresses Epidermal growth factor receptor (Homo sapiens) (UniProt P00533). Briefly: EGFR binders on small-molecule microarrays, primary screen, biochemical, small-molecule microarray, 635 nm fluorescence (AID 1104).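 Note: score merges 667 nm emission intensity with spot signal to noise over triplicate slides.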 The conditions noted are these: EGFR binding, higher = more signal.
Assay [18] deals with Follistatin-related protein 3 (Homo sapiens) (UniProt O95633). Briefly: FSTL3 binders on small-molecule microarrays, primary screen, biochemical, small-molecule microarray, 635 nm fluorescence (AID 1105).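 Note: score merges emission near 667 nm and signal to noise per printed spot across three slides.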 The conditions noted are these: FSTL3 binding, higher = more signal.
In assay [19] the target is Dickkopf-related protein 1 (Homo sapiens) (UniProt O94907). Briefly: DKK1 binders on small-molecule microarrays, primary screen, biochemical, small-molecule microarray, 635 nm fluorescence scan (AID 1106).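 Note: score merges emission near 667 nm with signal to noise over three replicate slides.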 The settings on record: DKK1 binding, higher = more signal.
In assay [20] the test system is Inhibin beta A chain (activin A). Description: INHBA (activin A) binders on microarrays, primary screen, biochemical, small-molecule microarray, 635 nm fluorescence scan (AID 1107).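 Note: mouse activin A protein probed at 4.33 µg/mL on printed slides; score merges bound-protein fluorescence near 667 nm with spot signal-to-noise.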 The conditions noted are these: small-molecule microarray binding, higher = more signal.

Active and inactive are the calls of the source.

Sequence of Follistatin-related protein 3 (Homo sapiens) (O95633 whole entry, looked up): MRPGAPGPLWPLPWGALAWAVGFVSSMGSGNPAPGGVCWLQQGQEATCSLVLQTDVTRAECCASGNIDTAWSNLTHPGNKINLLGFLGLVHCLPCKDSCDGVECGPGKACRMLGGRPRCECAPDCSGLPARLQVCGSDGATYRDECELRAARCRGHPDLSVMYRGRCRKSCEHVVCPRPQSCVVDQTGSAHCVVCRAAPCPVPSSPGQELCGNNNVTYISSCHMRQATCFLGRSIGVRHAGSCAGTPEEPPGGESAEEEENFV
Sequence of Neurogenic locus notch homolog protein 3 (Homo sapiens) (Q9UM47 whole entry, looked up): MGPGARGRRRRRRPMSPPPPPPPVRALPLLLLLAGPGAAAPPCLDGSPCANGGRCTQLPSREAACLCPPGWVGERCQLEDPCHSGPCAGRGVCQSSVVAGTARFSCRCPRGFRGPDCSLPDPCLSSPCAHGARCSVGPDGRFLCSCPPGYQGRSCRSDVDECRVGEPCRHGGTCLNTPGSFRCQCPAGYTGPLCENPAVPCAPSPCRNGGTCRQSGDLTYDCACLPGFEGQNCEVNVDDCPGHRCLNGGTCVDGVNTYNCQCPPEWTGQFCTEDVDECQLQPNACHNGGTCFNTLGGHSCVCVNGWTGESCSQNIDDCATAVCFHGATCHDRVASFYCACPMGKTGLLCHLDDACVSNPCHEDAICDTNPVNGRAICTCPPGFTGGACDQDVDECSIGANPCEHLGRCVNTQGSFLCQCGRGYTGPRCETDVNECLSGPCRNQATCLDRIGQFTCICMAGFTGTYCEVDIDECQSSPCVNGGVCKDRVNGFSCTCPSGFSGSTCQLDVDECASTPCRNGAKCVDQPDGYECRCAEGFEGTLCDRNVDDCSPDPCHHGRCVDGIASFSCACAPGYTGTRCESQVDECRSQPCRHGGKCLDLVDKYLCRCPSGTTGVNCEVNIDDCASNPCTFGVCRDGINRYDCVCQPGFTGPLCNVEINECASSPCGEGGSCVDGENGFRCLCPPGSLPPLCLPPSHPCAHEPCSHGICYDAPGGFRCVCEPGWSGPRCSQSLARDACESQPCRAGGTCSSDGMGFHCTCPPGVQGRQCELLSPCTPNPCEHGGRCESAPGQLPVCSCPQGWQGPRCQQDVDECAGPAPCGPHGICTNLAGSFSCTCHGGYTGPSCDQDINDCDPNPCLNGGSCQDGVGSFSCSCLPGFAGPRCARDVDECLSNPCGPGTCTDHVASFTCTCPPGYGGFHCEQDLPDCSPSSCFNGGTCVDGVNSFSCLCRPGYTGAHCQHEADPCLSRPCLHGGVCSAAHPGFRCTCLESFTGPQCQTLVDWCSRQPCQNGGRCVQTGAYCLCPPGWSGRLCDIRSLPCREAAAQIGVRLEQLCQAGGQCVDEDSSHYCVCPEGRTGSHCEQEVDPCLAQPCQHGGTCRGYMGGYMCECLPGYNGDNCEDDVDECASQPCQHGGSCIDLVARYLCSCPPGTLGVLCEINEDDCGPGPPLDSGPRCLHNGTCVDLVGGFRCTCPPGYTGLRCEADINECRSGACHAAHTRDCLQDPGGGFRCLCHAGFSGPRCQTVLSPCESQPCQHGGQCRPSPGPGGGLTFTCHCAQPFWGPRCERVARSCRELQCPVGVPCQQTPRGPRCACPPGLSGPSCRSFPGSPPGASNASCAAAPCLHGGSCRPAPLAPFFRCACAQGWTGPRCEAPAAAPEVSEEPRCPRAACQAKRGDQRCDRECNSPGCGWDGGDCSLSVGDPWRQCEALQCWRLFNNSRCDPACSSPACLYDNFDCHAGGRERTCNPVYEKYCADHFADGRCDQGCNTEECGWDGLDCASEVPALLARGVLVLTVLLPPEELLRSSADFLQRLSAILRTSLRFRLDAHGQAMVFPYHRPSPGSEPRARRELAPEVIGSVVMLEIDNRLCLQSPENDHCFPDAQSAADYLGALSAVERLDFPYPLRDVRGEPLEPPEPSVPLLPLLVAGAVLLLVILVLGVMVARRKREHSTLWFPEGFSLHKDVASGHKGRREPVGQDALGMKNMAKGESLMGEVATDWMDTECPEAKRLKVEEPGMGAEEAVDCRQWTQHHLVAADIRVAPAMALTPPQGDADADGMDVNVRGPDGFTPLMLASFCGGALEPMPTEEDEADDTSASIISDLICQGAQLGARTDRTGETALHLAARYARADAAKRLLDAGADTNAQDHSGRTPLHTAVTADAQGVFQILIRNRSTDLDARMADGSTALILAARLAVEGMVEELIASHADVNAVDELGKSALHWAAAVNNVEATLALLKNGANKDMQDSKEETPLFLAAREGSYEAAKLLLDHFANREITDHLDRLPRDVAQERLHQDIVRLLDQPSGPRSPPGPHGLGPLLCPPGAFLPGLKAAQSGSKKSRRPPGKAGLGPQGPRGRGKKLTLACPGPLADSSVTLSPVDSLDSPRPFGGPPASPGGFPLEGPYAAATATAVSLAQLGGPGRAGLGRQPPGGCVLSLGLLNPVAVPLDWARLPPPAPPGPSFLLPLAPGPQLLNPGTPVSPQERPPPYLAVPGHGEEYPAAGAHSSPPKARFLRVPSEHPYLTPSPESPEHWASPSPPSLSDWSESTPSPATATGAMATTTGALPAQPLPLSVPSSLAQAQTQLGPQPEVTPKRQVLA
Sequence of Epidermal growth factor receptor (Homo sapiens) (P00533 whole entry, looked up): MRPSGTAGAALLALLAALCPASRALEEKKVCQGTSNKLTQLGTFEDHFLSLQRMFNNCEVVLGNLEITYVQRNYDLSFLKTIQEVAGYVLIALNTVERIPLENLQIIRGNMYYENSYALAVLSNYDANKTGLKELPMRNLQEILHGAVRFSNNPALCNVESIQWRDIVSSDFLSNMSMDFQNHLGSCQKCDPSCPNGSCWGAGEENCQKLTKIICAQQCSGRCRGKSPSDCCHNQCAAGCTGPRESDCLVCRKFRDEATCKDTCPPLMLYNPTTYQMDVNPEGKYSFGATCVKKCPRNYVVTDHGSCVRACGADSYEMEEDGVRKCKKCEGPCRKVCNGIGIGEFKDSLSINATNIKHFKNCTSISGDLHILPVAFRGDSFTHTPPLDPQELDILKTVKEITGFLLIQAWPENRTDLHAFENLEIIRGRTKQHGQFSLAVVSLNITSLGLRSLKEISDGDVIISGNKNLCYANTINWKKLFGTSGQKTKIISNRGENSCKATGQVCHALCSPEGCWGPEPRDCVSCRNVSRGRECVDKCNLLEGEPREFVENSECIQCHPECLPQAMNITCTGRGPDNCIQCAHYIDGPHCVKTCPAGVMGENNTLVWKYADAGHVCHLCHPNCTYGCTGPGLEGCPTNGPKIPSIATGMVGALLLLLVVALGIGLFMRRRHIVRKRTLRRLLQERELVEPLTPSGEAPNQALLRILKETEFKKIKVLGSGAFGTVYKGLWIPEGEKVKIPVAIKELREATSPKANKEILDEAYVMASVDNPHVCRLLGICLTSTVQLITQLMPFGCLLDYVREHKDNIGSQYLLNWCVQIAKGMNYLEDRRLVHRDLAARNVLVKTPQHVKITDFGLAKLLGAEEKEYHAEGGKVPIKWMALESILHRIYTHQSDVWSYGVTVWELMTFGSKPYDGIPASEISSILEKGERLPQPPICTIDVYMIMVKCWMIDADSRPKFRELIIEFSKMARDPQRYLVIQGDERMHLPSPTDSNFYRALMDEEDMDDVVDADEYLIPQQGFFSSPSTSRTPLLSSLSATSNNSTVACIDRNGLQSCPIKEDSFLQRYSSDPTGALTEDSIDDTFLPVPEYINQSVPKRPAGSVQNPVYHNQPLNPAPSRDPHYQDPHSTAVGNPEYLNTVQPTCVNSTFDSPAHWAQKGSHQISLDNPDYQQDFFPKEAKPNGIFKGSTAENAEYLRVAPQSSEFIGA
Sequence of Fibroblast growth factor 10 (Homo sapiens) (O15520 whole entry, looked up): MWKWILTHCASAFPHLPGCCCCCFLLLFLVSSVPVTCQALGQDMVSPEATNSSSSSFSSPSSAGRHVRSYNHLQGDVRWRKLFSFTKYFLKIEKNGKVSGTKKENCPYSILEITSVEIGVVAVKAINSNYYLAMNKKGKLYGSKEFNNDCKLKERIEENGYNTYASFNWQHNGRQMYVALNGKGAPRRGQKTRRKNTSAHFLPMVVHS
Sequence of Torsin-1A-interacting protein 2 (Homo sapiens) (Q8NFQ8 whole entry, looked up): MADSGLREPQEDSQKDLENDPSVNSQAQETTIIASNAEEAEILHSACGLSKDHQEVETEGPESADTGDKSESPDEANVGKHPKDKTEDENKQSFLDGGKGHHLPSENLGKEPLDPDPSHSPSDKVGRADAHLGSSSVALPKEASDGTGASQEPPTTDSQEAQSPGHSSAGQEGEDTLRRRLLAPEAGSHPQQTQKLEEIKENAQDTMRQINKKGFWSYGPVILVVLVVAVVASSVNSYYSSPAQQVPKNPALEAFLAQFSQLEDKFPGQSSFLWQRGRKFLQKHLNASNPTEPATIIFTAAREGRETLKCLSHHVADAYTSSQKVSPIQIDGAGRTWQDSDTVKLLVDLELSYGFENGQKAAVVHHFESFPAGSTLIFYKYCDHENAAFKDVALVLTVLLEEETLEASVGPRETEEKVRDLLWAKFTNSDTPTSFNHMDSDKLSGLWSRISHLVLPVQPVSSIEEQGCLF
Sequence of Dickkopf-related protein 1 (Homo sapiens) (O94907 whole entry, looked up): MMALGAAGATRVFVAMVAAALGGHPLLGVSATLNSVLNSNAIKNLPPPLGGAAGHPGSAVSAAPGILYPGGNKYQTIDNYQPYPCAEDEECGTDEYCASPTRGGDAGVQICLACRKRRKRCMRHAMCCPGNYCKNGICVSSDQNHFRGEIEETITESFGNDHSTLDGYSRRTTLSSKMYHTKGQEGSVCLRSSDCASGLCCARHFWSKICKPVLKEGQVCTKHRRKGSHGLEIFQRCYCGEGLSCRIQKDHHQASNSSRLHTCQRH

Consider `[N-]=[N+]=NCc1ccccc1C[C@]1(C(N)=O)N=C(c2ccc(OCCCO)cc2)O[C@H]1c1ccccc1N=[N+]=[N-]`, for which the composite z-score was 1.37 in assay [1]; 2.84 in assay [5]; 0.175 in assay [7]; -0.433 in assay [8]; 0.616 in [9]; 0.268 in [10]. For the same compound, the composite z-score in [11] is 0.573; in assay [12] it was 0.911; in assay [13] it was 1.16; in [15], 0.617; in assay [16], 1; in assay [17] it was -0.236. The composite z-score in [18] was 0.416; in assay [19], -0.322; in assay [20] it was 1.45. Further, the z-score was 1.22 (inactive) in assay [2]; 1.29 (inactive) in assay [3]; 1.39 (inactive) in [4]; -0.0072 (inactive) in [6]; -0.288 (inactive) in assay [14].

Take `C=C(CCCC)C(=O)CC[C@@H](OC(=O)c1ccccc1-c1ccccc1C(=O)O)c1ccc(CO)o1`: the composite z-score in assay [1] is 1.56; in assay [5], 0.779; in [7], 0.0202; in assay [8] it was 1.24; in [9], 0.534; in [10], 0.0068. Further, the composite z-score in assay [11] is 0.628; in assay [12], -0.0075; in [13], -0.301; in assay [15], 1.22; in assay [16] it was 1.1; in assay [17] it was -0.183. Further, the composite z-score in assay [18] came out at 0.818; in [19], 1.03; in assay [20] it was 1.01. For the same compound, the z-score in [2] was -0.516 (inactive); in assay [3] it was -0.0561 (inactive); in assay [4] it was -0.667 (inactive); in assay [6], 0.122 (inactive); in assay [14], 0.716 (inactive).

Turning to `CN(C)CCCCNC(=O)[C@@H]1C[C@@H]2C(=O)N[C@@H](CCCCN)C(=O)N2[C@@H]1c1cccc(OCCO)c1`, the composite z-score in assay [1] was 1.02; in assay [5], 3.58; in assay [7], 0.197; in assay [8], -0.989; in assay [9] it was 0.37; in [10], -0.223. The composite z-score in assay [11] is 1.9; in [12], 0.123; in [13] it was 0.74; in [15] it was -0.383; in assay [16], 0.0265; in assay [17], -1.22. Besides, the composite z-score was -0.795 in assay [18], -0.988 in assay [19] and 0.0049 in assay [20]. For the same compound, the z-score in [2] was -0.0533 (inactive); in assay [3] it was 0.286 (inactive); in assay [4], -0.363 (inactive); in [6] it was -0.285 (inactive); in assay [14], -0.239 (inactive).

`C=CCNC(=O)[C@@H]1[C@H]2C(=O)O[C@H](c3ccccc3)[C@H](c3ccccc3)N2[C@H](c2ccccc2OCCO)[C@@]12C(=O)N(C(=O)OCCOC)c1ccc(C#CCC(C(=O)OC)C(=O)OC)cc12`: the composite z-score in [1] worked out at 1.53; in assay [5] it was 3.56; in [7], 0.891; in [8] it was 1.9; in assay [9], 1.07; in assay [10], 0.573. Besides, the composite z-score in assay [11] was 1.89; in assay [12], 2; in assay [13], 1.09; in assay [15], 1.43; in assay [16], 1.31; in assay [17], 1.25. Further, the composite z-score in [18] was determined as 1.5; in assay [19], 1.34; in assay [20], 1.33. The z-score in [2] is 1.38 (inactive); in assay [3], 2.06 (inactive); in assay [4], 6.46 (inactive); in assay [6] it was 0.221 (inactive); in assay [14], -0.235 (inactive).

Consider `CN1C(=O)C2C=CC(C(O)c3ccccc3)N(NC(=O)OC(C)(C)C)C2C1=O` (stereo not given), for which the composite z-score in assay [1] was 0.408; in [5], 2.93; in assay [7], 0.0875; in assay [8] it was -0.201; in assay [9] it was 0.497; in [10] it was 0.0182. The composite z-score was 0.782 in assay [11]; 0.153 in [12]; 0.455 in assay [13]; 0.35 in assay [15]; 0.459 in [16]; -0.043 in assay [17]. In addition, the composite z-score in [18] was -0.0889; in assay [19] it was -0.237; in [20], 0.375. Also, the z-score in [2] was 0.382 (inactive); in assay [3], 1.52 (inactive); in assay [4], 1.45 (inactive); in assay [6], -0.828 (inactive); in assay [14], 1.54 (inactive).
